Reference: the supplement of paper PMC10849652
About 8,800 targets were measured; listed, in parts, are those with a hit and a random draw of the rest. About 0.5% of all pairs of compound and target were hits.

Assays:
Experiment in all cases: log2 fold change, soluble protein after heating vs DMSO (PISA); higher = thermal stabilisation; K562 lysate, 10 uM; active = over 0.2 and 3.5 SD of the protein, either way, in both replicates (recomputed)
lapatinib = compound: CS(=O)(=O)CCNCc1ccc(-c2ccc3ncnc(Nc4ccc(OCc5cccc(F)c5)c(Cl)c4)c3c2)o1 [lapatinib]
How it was run: (§1)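 To prepare the extract, K562 pellets were dounce-homogenised in PBS pH 7.4 with 1 mM MgCl2, giving crude material at 1 mg/mL protein. This was treated with 10 μM compound for 30 min, then heated in aliquots for 3 min over 48°C-58°C before pooling and addition of NP-40 to 0.5% at 4°C. Centrifugation at 21,000xg for 90 min left soluble protein in the supernatant, which TMTpro 16plex LC-MS/MS quantified with equalised channel sums. Results are log-two fold changes in thermal stability compared with solvent controls, from duplicates.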

pictilisib = compound: CS(=O)(=O)N1CCN(Cc2cc3nc(-c4cccc5[nH]ncc45)nc(N4CCOCC4)c3s2)CC1 [pictilisib]
How it was run: as §1

crizotinib = compound: C[C@@H](Oc1cc(-c2cnn(C3CCNCC3)c2)cnc1N)c1c(Cl)ccc(F)c1Cl [crizotinib]
How it was run: as §1

[1] = compound: C[C@H](C1=CC=C(C=C1)C(=O)NC2=C3C=CNC3=NC=C2)N
How it was run: as §1

duvelisib = compound: C[C@H](Nc1ncnc2nc[nH]c12)c1cc2cccc(Cl)c2c(=O)n1-c1ccccc1 [duvelisib]
How it was run: as §1

gandotinib = compound: Cc1cc(Nc2cc(CN3CCOCC3)c3nc(C)c(Cc4ccc(Cl)cc4F)n3n2)n[nH]1 [gandotinib]
How it was run: as §1

tozasertib = compound: Cc1cc(Nc2cc(N3CCN(C)CC3)nc(Sc3ccc(NC(=O)C4CC4)cc3)n2)n[nH]1 [tozasertib]
How it was run: as §1

doramapimod = compound: Cc1ccc(-n2nc(C(C)(C)C)cc2NC(=O)Nc2ccc(OCCN3CCOCC3)c3ccccc23)cc1 [doramapimod]
How it was run: as §1

bafetinib = compound: Cc1ccc(NC(=O)c2ccc(CN3CC[C@H](N(C)C)C3)c(C(F)(F)F)c2)cc1Nc1nccc(-c2cncnc2)n1 [bafetinib]
How it was run: as §1

[2] = compound: Cc1cccc(CC(=O)N2CCc3c2ccc(-c2cn(C)c4ncnc(N)c24)c3F)n1
How it was run: as §1

nilotinib = compound: Cc1cn(-c2cc(NC(=O)c3ccc(C)c(Nc4nccc(-c5cccnc5)n4)c3)cc(C(F)(F)F)c2)cn1 [nilotinib]
How it was run: as §1

[3] = compound: Cc1nc(Nc2n[nH]c3c2CN(C(=O)N[C@H](CN(C)C)c2ccccc2)C3(C)C)c2sccc2n1
How it was run: as §1

dasatinib = compound: Cc1nc(Nc2ncc(C(=O)Nc3c(C)cccc3Cl)s2)cc(N2CCN(CCO)CC2)n1 [dasatinib]
How it was run: as §1

[4] = compound: Cc1ncc(-c2ccnc(Nc3ccc(S(C)(=O)=O)cc3)n2)n1C(C)C
How it was run: as §1

[5] = compound: Cn1cc(-c2ccc3c(c2)CCN3C(=O)Cc2cccc(C(F)(F)F)c2)c2c(N)ncnc21
How it was run: as §1

quisinostat = compound: Cn1cc(CNCC2CCN(c3ncc(C(=O)NO)cn3)CC2)c2ccccc21 [quisinostat]
How it was run: as §1

tipifarnib = compound: Cn1cncc1[C@@](N)(c1ccc(Cl)cc1)c1ccc2c(c1)c(-c1cccc(Cl)c1)cc(=O)n2C [tipifarnib]
How it was run: as §1

[6] = compound: NC(=O)Nc1cc(-c2cccc(F)c2)sc1C(=O)N[C@H]1CCCNC1
How it was run: as §1

[7] = compound: NC(=O)c1cnc(N[C@@H]2CCCC[C@@H]2N)nc1Nc1cccc(-n2nccn2)c1
How it was run: as §1

[8] = compound: NC1(c2ccc(-c3nc4ccn5c(=O)[nH]nc5c4cc3-c3ccccc3)cc2)CCC1
How it was run: as §1

Measured: log2 fold change

SNRNP40 (UniProt Q96DI7)
UniProt Q96DI7, sequence (Q96DI7 whole entry, looked up): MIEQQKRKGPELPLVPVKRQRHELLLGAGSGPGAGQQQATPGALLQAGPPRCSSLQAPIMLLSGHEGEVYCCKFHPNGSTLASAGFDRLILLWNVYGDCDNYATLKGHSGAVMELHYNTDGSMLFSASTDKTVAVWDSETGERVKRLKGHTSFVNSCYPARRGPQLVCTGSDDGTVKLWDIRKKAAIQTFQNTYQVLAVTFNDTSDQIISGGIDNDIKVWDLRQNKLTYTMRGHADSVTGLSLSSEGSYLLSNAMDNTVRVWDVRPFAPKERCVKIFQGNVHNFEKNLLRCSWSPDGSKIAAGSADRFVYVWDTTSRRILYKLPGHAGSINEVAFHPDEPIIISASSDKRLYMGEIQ
inactive: lapatinib -0.014 | pictilisib 0.063 | crizotinib -0.042 | [1] -0.075 | duvelisib -0.006 | gandotinib 0.167 | tozasertib 0.015 | doramapimod 0.121 | bafetinib 0.011 | [2] 0.089 | nilotinib 0.018 | [3] 0.03 | dasatinib -0.007 | [4] 0.019 | [5] -0.004 | quisinostat -0.027 | tipifarnib 0.012 | [6] 0.013 | [7] -0.012 | [8] 0.002

SHKBP1 (UniProt Q8TBC3)
UniProt Q8TBC3, sequence (Q8TBC3 whole entry, looked up): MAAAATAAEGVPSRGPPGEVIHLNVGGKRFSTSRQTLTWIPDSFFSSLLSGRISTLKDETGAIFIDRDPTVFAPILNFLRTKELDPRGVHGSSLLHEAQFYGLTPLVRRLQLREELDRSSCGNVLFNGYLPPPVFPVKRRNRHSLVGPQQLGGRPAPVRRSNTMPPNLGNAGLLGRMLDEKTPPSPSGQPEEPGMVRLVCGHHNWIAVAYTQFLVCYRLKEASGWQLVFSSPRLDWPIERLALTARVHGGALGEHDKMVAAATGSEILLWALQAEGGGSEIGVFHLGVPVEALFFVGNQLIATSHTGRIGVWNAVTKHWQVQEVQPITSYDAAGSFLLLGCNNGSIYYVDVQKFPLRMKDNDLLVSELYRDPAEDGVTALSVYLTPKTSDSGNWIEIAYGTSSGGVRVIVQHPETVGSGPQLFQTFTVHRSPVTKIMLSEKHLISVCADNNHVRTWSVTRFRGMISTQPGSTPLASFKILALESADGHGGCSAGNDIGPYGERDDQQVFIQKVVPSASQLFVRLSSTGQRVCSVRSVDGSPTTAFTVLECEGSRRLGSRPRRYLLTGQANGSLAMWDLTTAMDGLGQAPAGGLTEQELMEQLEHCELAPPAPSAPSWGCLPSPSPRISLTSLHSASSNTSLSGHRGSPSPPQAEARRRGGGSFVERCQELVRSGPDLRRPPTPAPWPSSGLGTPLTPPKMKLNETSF
inactive: lapatinib -0.027 | pictilisib -0.045 | crizotinib -0.009 | [1] -0.045 | duvelisib 0.055 | gandotinib 0.034 | tozasertib -0.009 | doramapimod 0.005 | bafetinib -0.04 | [2] 0.055 | nilotinib 0.055 | [3] 0.098 | dasatinib 0.117 | [4] -0.072 | [5] -0.011 | quisinostat -0.039 | tipifarnib 0.088 | [6] -0.016 | [7] 0.007 | [8] -0.096

SMAD2 (UniProt Q15796)
UniProt Q15796, sequence (Q15796 whole entry, looked up): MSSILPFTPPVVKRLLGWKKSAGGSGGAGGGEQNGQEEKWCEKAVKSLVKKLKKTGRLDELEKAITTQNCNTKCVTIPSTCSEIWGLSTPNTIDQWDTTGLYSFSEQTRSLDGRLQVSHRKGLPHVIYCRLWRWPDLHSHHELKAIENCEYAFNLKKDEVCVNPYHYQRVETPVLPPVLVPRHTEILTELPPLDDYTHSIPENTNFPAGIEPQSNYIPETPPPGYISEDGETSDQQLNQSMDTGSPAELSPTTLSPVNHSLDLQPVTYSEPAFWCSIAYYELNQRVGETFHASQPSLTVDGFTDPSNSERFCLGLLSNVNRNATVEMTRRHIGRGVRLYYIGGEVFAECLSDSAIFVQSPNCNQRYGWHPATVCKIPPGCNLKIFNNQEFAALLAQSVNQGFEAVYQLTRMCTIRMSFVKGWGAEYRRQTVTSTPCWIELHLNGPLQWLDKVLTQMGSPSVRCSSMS
inactive: lapatinib -0.006 | pictilisib -0.042 | crizotinib -0.055 | [1] -0.073 | duvelisib -0.066 | gandotinib -0.006 | tozasertib -0.027 | doramapimod -0.025 | bafetinib -0.005 | [2] 0.06 | nilotinib 0.025 | [3] 0.116 | dasatinib 0.006 | [4] -0.059 | [5] 0.011 | quisinostat -0.012 | tipifarnib 0.055 | [6] 0.038 | [7] -0.015 | [8] 0.042

SH3BGRL2 (UniProt Q9UJC5)
UniProt Q9UJC5, sequence (Q9UJC5 whole entry, looked up): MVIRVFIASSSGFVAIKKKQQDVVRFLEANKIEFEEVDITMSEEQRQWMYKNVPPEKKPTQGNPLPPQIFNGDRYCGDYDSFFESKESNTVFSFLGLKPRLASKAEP
active: [1] 0.342
inactive: lapatinib 0.021 | pictilisib 0.012 | crizotinib -0.025 | duvelisib -0.007 | gandotinib -0.116 | tozasertib -0.078 | doramapimod 0.021 | bafetinib -0.058 | [2] -0.184 | nilotinib -0.001 | [3] -0.001 | dasatinib 0.077 | [4] -0.019 | [5] -0.033 | quisinostat -0.029 | tipifarnib 0.013 | [6] 0.009 | [7] -0.04 | [8] 0.032

SLC39A11 (UniProt Q8N1S5)
UniProt Q8N1S5, sequence (Q8N1S5 whole entry, looked up): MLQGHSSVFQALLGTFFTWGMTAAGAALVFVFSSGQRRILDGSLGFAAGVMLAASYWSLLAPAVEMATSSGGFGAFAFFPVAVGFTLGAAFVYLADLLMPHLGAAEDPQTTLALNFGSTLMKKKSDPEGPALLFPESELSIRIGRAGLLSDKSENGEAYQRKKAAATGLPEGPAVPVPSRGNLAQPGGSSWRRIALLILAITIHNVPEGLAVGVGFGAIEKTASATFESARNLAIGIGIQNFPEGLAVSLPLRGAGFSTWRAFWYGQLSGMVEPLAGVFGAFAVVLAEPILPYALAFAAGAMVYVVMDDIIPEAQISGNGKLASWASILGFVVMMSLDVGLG
inactive: lapatinib -0.054 | pictilisib 0.081 | crizotinib 0.081 | [1] -0.097 | duvelisib -0.002 | gandotinib 0.1 | tozasertib 0.178 | doramapimod -0.139 | bafetinib 0.022 | [2] 0.013 | nilotinib 0.072 | [3] -0.039 | dasatinib -0.092 | [4] -0.008 | [5] -0.123 | quisinostat 0.127 | tipifarnib 0.068 | [6] 0.045 | [7] 0.026 | [8] 0.099

SPIRE1 (UniProt Q08AE8)
UniProt Q08AE8, sequence (Q08AE8 whole entry, looked up): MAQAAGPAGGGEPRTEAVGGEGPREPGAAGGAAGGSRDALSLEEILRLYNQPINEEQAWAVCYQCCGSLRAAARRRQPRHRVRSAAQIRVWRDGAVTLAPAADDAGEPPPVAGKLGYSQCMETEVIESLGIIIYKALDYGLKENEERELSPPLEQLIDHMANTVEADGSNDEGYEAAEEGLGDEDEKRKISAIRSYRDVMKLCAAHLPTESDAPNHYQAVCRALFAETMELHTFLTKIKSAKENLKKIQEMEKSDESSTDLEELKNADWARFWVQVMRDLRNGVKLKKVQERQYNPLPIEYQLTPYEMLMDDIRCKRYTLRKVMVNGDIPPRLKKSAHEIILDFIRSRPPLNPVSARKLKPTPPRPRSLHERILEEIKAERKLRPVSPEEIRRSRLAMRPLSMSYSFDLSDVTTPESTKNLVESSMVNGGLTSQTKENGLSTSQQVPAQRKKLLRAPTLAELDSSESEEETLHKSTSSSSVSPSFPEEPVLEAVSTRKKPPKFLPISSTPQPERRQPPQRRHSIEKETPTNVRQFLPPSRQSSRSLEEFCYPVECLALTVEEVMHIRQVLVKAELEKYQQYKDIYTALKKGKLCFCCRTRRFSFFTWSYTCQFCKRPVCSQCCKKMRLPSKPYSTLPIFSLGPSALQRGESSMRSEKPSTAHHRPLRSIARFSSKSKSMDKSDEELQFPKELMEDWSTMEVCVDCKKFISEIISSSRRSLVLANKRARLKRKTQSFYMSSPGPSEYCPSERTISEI
inactive: lapatinib -0.019 | pictilisib 0.012 | crizotinib -0.072 | duvelisib -0.021 | gandotinib 0.128 | tozasertib -0.023 | doramapimod 0.151 | bafetinib -0.031 | [2] 0.134 | nilotinib 0.064 | [3] 0.011 | dasatinib 0.037 | [4] -0.03 | [5] 0.025 | quisinostat -0.186 | tipifarnib 0.055 | [6] -0.032 | [7] 0.042 | [8] -0.01
active: [1] -0.281

STK24 (UniProt B4DR80)
active: [3] 0.298
inactive: lapatinib 0.006 | pictilisib 0 | crizotinib 0.044 | [1] 0.034 | duvelisib -0.016 | gandotinib 0.089 | tozasertib 0.001 | doramapimod -0.054 | bafetinib 0.004 | [2] 0 | nilotinib 0.031 | dasatinib 0.092 | [4] 0.086 | [5] -0.005 | quisinostat -0.019 | tipifarnib 0.007 | [6] 0.187 | [7] 0.023 | [8] -0.005

SHC1 isoform 6 (UniProt P29353)
UniProt P29353, sequence (P29353 whole entry, looked up): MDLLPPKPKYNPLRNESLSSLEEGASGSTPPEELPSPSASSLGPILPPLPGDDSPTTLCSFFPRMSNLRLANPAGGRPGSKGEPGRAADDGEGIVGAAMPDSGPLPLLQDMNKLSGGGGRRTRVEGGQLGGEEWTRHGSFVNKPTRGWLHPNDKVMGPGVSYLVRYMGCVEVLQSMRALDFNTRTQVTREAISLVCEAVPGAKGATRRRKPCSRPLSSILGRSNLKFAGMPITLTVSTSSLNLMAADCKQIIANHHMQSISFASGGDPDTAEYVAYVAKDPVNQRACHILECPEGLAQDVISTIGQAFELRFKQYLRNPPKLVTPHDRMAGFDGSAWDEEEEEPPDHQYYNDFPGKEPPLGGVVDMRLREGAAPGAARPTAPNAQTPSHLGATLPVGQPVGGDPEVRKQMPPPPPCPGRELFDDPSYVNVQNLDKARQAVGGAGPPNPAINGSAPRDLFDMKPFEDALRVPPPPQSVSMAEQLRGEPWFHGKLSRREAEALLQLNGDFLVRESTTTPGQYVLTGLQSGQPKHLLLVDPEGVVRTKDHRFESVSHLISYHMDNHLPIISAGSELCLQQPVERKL
inactive: lapatinib 0.019 | pictilisib -0.057 | crizotinib 0.001 | duvelisib 0.005 | gandotinib -0.106 | tozasertib 0.005 | doramapimod 0.065 | bafetinib -0.034 | [2] -0.175 | nilotinib 0.034 | [3] 0.011 | dasatinib 0.046 | [4] -0.02 | [5] -0.005 | quisinostat 0.022 | tipifarnib 0.006 | [6] -0.036 | [7] -0.029 | [8] -0.001
active: [1] 0.577
